Experimental findings from PubChem BioAssay (NCATS) are described below.

Inconclusive results are not listed. Calls of active or inactive are those of the source. Calls come from the whole dose curve; as a rule, active = well fitted inhibition curve with a large enough effect; inconclusive = small, poorly fitted or top-dose-only effect; inactive = no such curve, though single readings can be large or run the other way.
Potency is the fitted concentration of half-maximal effect.

The nature of one test: qHTS Screen of the MIPE 4.0 Collection Against Ewings Sarcoma (TC71) (AID 1259253). Note: nearly all actives have a fitted effect of over 40% in size. As to conditions: TC71 Ewing sarcoma viability, CellTiter-Glo, 48 h; series mostly up to 45.8 µM. In outline: (§1)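 Viability screen: 48 h incubation at 37C, 95% humidity, 5% CO2 with serially titrated compound, followed by CellTiter-Glo readout.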
A general note: In qHTS, concentration-response curves come from the screen itself.
Regarding `CN1CCN(c2cc(C(=O)Nc3ccc4c(c3)-c3c(c(C(N)=O)nn3-c3ccc(F)cc3)CC4)c(Cl)cn2)CC1`, the Potency was 4.18 µM (active).
Still for that read-out and setting: next, `CS(=O)(=O)c1ccc(-c2cnc(N)c(C(=O)Nc3ccccc3)n2)cc1`: 10.5 µM (active).
The same measure, in the same setting: next, `CN(C)CC(C)(C)CNc1nn2c(-c3ccccc3)nnc2cc1C1CCC1`: 1.05 µM (active); `CC(=O)Nc1nc(C)c(-c2ccc(Cl)c(S(=O)(=O)NCCO)c2)s1`: 14.8 µM (active).
For the compound `CCn1nnc2c(N3CCOCC3)nc(-c3ccc(NC(=O)Nc4ccc(C(=O)N5CCN(C)CC5)cc4)cc3)nc21`, the Potency was 0.0418 µM (active).
As for `CNC(=O)c1cc(Oc2ccc(NC(=O)Nc3cc(C(C)(C)C)nn3-c3ccc4ncccc4c3)c(F)c2)ccn1`, the Potency was 16.6 µM (active).
Still for that read-out and setting: next, `O=C(NCCCNc1nc(Nc2cccc(NC(=O)N3CCCC3)c2)ncc1I)c1cccs1`: 16.6 µM (active).
In the case of `Cn1c(CNc2ccc(C(=N)N)cc2)nc2cc(C(=O)N(CCC(=O)O)c3ccccn3)ccc21`, the Potency entry was “inactive”.
With `Cc1ccc(C(=O)Nc2cccc(C(F)(F)F)c2)cc1-c1ccc2nc(NCCN3CCOCC3)ncc2c1`, the Potency is 14.8 µM (active).
Same read-out and setting: next, `CNC(=O)c1ccc(N2C(=S)N(c3cnc(C#N)c(C(F)(F)F)c3)C(=O)C23CCC3)cc1F`: 2.96 µM (active); `CC(C)(C)c1cnc(CSc2cnc(NC(=O)C3CCNCC3)s2)o1`: 0.187 µM (active); `C=C1C(=CC=C2CCC[C@]3(C)[C@@H]([C@H](C)C=C[C@H](C)C(C)C)CC[C@@H]23)C[C@@H](O)C[C@@H]1O`: 0.743 µM (active).
Same read-out and setting: next, `O=C(Nc1nc2cccc(-c3ccc(CN4CCS(=O)(=O)CC4)cc3)n2n1)C1CC1`: 9.35 µM (active); `O=C(O)C1(Cc2cccc(Nc3nccs3)n2)CCC(Oc2cccc(Cl)c2F)CC1` (stereo not given): 1.66 µM (active).
On the same count and under the same terms, next, `Nc1nccc(Oc2ccc(NC(=O)c3c[nH]cc(-c4ccc(F)cc4)c3=O)cc2F)c1Cl`: 2.96 µM (active); `Clc1ccc2ncc(-c3cccc(NC4CNC4)n3)n2c1`: 20.9 µM (active).
Turning to `O=c1[nH]nc(Sc2ncc([N+](=O)[O-])s2)n1-c1ccc2c(c1)OCCO2`, the Potency was 6.62 µM (active).
The same measure, in the same setting: next, `CC(C)Nc1cc(C(F)(F)F)cc2nc(NC(=O)c3cccnc3)nn12`: 13.2 µM (active); `O=C(O)CCCc1c[nH]c2ccccc12`: “inactive”.
On the same count and under the same terms, next, `C=C1C(=CC=C2CCCC3(C)[C@@H]([C@H](C)C=CC=CC(O)(CC)CC)CC[C@@H]23)C[C@@H](O)C[C@@H]1O` (stereo not given in full): 18.7 µM (active); `CNc1nccc(-c2cccnc2Oc2cc(C(=O)Nc3cccc(C(F)(F)F)c3)ccc2C)n1`: 16.6 µM (active).
As to `COc1cc2c(Nc3ccc(NC(=O)c4ccccc4)cc3)ncnc2cc1OCCCN1CCOCC1`, the Potency is 16.6 µM (active).
On the same count and under the same terms, next, `CCCCCCCCCC(=O)N[C@@H](Cc1c[nH]c2ccccc12)C(=O)N[C@H](CC(N)=O)C(=O)N[C@@H](CC(=O)O)C(=O)N[C@@H]1C(=O)NCC(=O)N[C@@H](CCCN)C(=O)N[C@@H](CC(=O)O)C(=O)N[C@H](C)C(=O)N[C@@H](CC(=O)O)C(=O)NCC(=O)N[C@H](CO)C(=O)N[C@@H]([C@@H](C)CC(=O)O)C(=O)N[C@@H](CC(=O)c2ccccc2N)C(=O)O[C@@H]1C`: “inactive”.
Same read-out and setting: next, `Cc1nc(N)ncc1-c1nc(N2CCOCC2)c2sc(C(C)(C)O)cc2n1`: 5.9 µM (active).
Same read-out and setting: under `Cc1ccc(CN2CCNCC2)cc1NC(=O)CNc1ccc(F)c(F)c1` stands 5.26 µM (active).
In the case of `CN(C1CCc2c(c3ccccc3n2CC(=O)O)C1)S(=O)(=O)c1ccc(F)cc1` (stereo not given), the Potency entry is “inactive”.
Turning to `Cc1c(Cn2c(C)nc3c(C(=O)O)cc(N4CCOCC4)cc32)cccc1C(F)(F)F`, the Potency was 10.5 µM (active).
The same measure, in the same setting: next, `CNC(=O)c1ccccc1Nc1nc(Nc2ccc(N3CCOCC3)cc2OC)ncc1Cl`: 1.32 µM (active); `CC(C)c1cc(C(=O)N2Cc3ccc(CN4CCN(C)CC4)cc3C2)c(O)cc1O`: 0.235 µM (active); `COc1cc2c(Oc3ccc(NC(=O)C4(C(=O)Nc5ccc(F)cc5)CC4)cc3F)ccnc2cc1OCCCN1CCOCC1`: 3.32 µM (active).
The same measure, in the same setting: next, `CCNC(=O)Nc1ccc2ncc(Nc3ccc(C)cc3)nc2n1`: 2.96 µM (active); `CN(C)c1nc(Cc2ccc(NC(=O)c3ccc4ccccc4c3)cc2)nc(Cl)c1CC(=O)O`: “inactive”.
The same measure, in the same setting: under `COC(=O)Nc1ccc(-c2nc(N3CCOCC3)c3cnn(C4CCN(Cc5cccnc5)CC4)c3n2)cc1` stands 0.059 µM (active).
Consider `CC(C)(C)c1cc(C(C)(C)C)c(NC(=O)c2c[nH]c3ccccc3c2=O)cc1O`, for which the Potency entry was “inactive”.
The same measure, in the same setting: next, `Cc1cc(Nc2cc(N3CCN(C)CC3)nc(C=Cc3ccccc3)n2)n[nH]1`: 2.41 µM (active).

Another test can be described thus: qHTS Screen of the MIPE 4.0 Collection Against Ewings Sarcoma (EW8) (AID 1259255). Note: nearly all actives have a fitted effect of over 35% in size. As to conditions: EW8 Ewing sarcoma viability, CellTiter-Glo, 48 h; series mostly up to 45.8 µM. An outline of the steps: as §1
Regarding `CN1CCN(c2cc(C(=O)Nc3ccc4c(c3)-c3c(c(C(N)=O)nn3-c3ccc(F)cc3)CC4)c(Cl)cn2)CC1`, the Potency is 20.9 µM (active).
Still for that read-out and setting: under `CS(=O)(=O)c1ccc(-c2cnc(N)c(C(=O)Nc3ccccc3)n2)cc1` stands 13.2 µM (active); under `CN(C)CC(C)(C)CNc1nn2c(-c3ccccc3)nnc2cc1C1CCC1`, 0.469 µM (active).
Same read-out and setting: next, `CC(=O)Nc1nc(C)c(-c2ccc(Cl)c(S(=O)(=O)NCCO)c2)s1`: 16.6 µM (active).
The same measure, in the same setting: under `CCn1nnc2c(N3CCOCC3)nc(-c3ccc(NC(=O)Nc4ccc(C(=O)N5CCN(C)CC5)cc4)cc3)nc21` stands 0.0066 µM (active); under `CNC(=O)c1cc(Oc2ccc(NC(=O)Nc3cc(C(C)(C)C)nn3-c3ccc4ncccc4c3)c(F)c2)ccn1`, 18.7 µM (active); under `O=C(NCCCNc1nc(Nc2cccc(NC(=O)N3CCCC3)c2)ncc1I)c1cccs1`, 1.87 µM (active).
`Cn1c(CNc2ccc(C(=N)N)cc2)nc2cc(C(=O)N(CCC(=O)O)c3ccccn3)ccc21`: the Potency entry was “inactive”.
Still for that read-out and setting: under `Cc1ccc(C(=O)Nc2cccc(C(F)(F)F)c2)cc1-c1ccc2nc(NCCN3CCOCC3)ncc2c1` stands 14.8 µM (active).
The same measure, in the same setting: under `CNC(=O)c1ccc(N2C(=S)N(c3cnc(C#N)c(C(F)(F)F)c3)C(=O)C23CCC3)cc1F` stands 8.33 µM (active); under `CC(C)(C)c1cnc(CSc2cnc(NC(=O)C3CCNCC3)s2)o1`, 0.148 µM (active); under `C=C1C(=CC=C2CCC[C@]3(C)[C@@H]([C@H](C)C=C[C@H](C)C(C)C)CC[C@@H]23)C[C@@H](O)C[C@@H]1O`, 2.35 µM (active).
Regarding `O=C(Nc1nc2cccc(-c3ccc(CN4CCS(=O)(=O)CC4)cc3)n2n1)C1CC1`, the Potency is 9.35 µM (active).
`O=C(O)C1(Cc2cccc(Nc3nccs3)n2)CCC(Oc2cccc(Cl)c2F)CC1` (stereo not given): the Potency is 0.743 µM (active).
On the same count and under the same terms, under `Nc1nccc(Oc2ccc(NC(=O)c3c[nH]cc(-c4ccc(F)cc4)c3=O)cc2F)c1Cl` stands 0.743 µM (active); under `Clc1ccc2ncc(-c3cccc(NC4CNC4)n3)n2c1`, 3.32 µM (active).
Still for that read-out and setting: next, `O=c1[nH]nc(Sc2ncc([N+](=O)[O-])s2)n1-c1ccc2c(c1)OCCO2`: 2.96 µM (active).
Still for that read-out and setting: under `CC(C)Nc1cc(C(F)(F)F)cc2nc(NC(=O)c3cccnc3)nn12` stands “inactive”; under `O=C(O)CCCc1c[nH]c2ccccc12`, “inactive”; under `C=C1C(=CC=C2CCCC3(C)[C@@H]([C@H](C)C=CC=CC(O)(CC)CC)CC[C@@H]23)C[C@@H](O)C[C@@H]1O` (stereo not given in full), 23.5 µM (active).
Turning to `CNc1nccc(-c2cccnc2Oc2cc(C(=O)Nc3cccc(C(F)(F)F)c3)ccc2C)n1`, the Potency was 18.7 µM (active).
The same measure, in the same setting: next, `COc1cc2c(Nc3ccc(NC(=O)c4ccccc4)cc3)ncnc2cc1OCCCN1CCOCC1`: 1.05 µM (active); `CCCCCCCCCC(=O)N[C@@H](Cc1c[nH]c2ccccc12)C(=O)N[C@H](CC(N)=O)C(=O)N[C@@H](CC(=O)O)C(=O)N[C@@H]1C(=O)NCC(=O)N[C@@H](CCCN)C(=O)N[C@@H](CC(=O)O)C(=O)N[C@H](C)C(=O)N[C@@H](CC(=O)O)C(=O)NCC(=O)N[C@H](CO)C(=O)N[C@@H]([C@@H](C)CC(=O)O)C(=O)N[C@@H](CC(=O)c2ccccc2N)C(=O)O[C@@H]1C`: “inactive”.
The same measure, in the same setting: under `Cc1nc(N)ncc1-c1nc(N2CCOCC2)c2sc(C(C)(C)O)cc2n1` stands 6.62 µM (active).
Turning to `Cc1ccc(CN2CCNCC2)cc1NC(=O)CNc1ccc(F)c(F)c1`, the Potency was 26.4 µM (active).
Still for that read-out and setting: under `CN(C1CCc2c(c3ccccc3n2CC(=O)O)C1)S(=O)(=O)c1ccc(F)cc1` (stereo not given) stands “inactive”; under `Cc1c(Cn2c(C)nc3c(C(=O)O)cc(N4CCOCC4)cc32)cccc1C(F)(F)F`, 11.8 µM (active); under `CNC(=O)c1ccccc1Nc1nc(Nc2ccc(N3CCOCC3)cc2OC)ncc1Cl`, 1.48 µM (active).
Same read-out and setting: under `CC(C)c1cc(C(=O)N2Cc3ccc(CN4CCN(C)CC4)cc3C2)c(O)cc1O` stands 0.372 µM (active); under `COc1cc2c(Oc3ccc(NC(=O)C4(C(=O)Nc5ccc(F)cc5)CC4)cc3F)ccnc2cc1OCCCN1CCOCC1`, 1.32 µM (active).
As for `CCNC(=O)Nc1ccc2ncc(Nc3ccc(C)cc3)nc2n1`, the Potency is 2.96 µM (active).
The same measure, in the same setting: under `CN(C)c1nc(Cc2ccc(NC(=O)c3ccc4ccccc4c3)cc2)nc(Cl)c1CC(=O)O` stands “inactive”.
Same read-out and setting: next, `COC(=O)Nc1ccc(-c2nc(N3CCOCC3)c3cnn(C4CCN(Cc5cccnc5)CC4)c3n2)cc1`: 0.0833 µM (active).
Still for that read-out and setting: next, `CC(C)(C)c1cc(C(C)(C)C)c(NC(=O)c2c[nH]c3ccccc3c2=O)cc1O`: “inactive”; `Cc1cc(Nc2cc(N3CCN(C)CC3)nc(C=Cc3ccccc3)n2)n[nH]1`: 1.71 µM (active).
